Hits are enriched below; roughly 10% of the tested compounds scored in any of these assays.
Pf growth 48h – inhibits P. falciparum growth in the first generation, 48 h. P. falciparum luciferase growth in erythrocytes, 48 h. Potency, µM (doses to about 28.7 µM), hits mostly inhibitors. 310,000 tested, 5.9% active. AID 504832; active means well fitted inhibition curve with a large enough effect; inconclusive means small, poorly fitted or top-dose-only effect, or another doubt; inactive means no such curve, though single readings can be large or run the other way
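Erythrocytes infected with P. falciparum carrying an integrated firefly luciferase reporter (2% hematocrit, 0.1% parasitemia final) were exposed to compounds in RPMI 1640 with 0.5% Albumax at 37 C, 5% CO2. Growth inhibition was scored as reduced luminescence.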
Pf growth 96h – P. falciparum growth inhibition at 96 hour, primary screen for plastid delayed-death inhibitors; P. falciparum luciferase reporter growth, 96 h; Potency, µM (highest dose often 28.7 µM), usual class: inhibitors; 320,000 tested, 6.9% active; active means well fitted inhibition curve with a large enough effect; inconclusive means small, poorly fitted or top-dose-only effect, or another doubt; inactive means no such curve, though single readings can be large or run the other way
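P. falciparum expressing integrated firefly luciferase grown in erythrocytes (2% hematocrit, 0.05% parasitemia final) with compounds for 96 hours at 37 C, 5% CO2. Growth inhibition read as loss of luminescence after adding luciferase detection reagent.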
NS1 function inh – inhibitors of influenza NS1 protein function; Potency, µM (titrated, usually from 46.1 µM); 270,000 tested, 0.4% active; AID 2326; further: actives are rising curves; nearly all actives have a fitted effect of over 50% in size
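S. cerevisiae expressing influenza A NS1, grown in glucose, washed, then diluted 1:100 into pH 6.0 -URA galactose medium with 23 nl compound. Growth recovery read as OD600; NS1-free strain serves as control.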
SARS PLpro yeast – inhibitors of SARS-CoV papain-like protease in yeast. S. cerevisiae expressing SARS-CoV PLpro, growth rescue. Potency, µM (titrated, usually from 32.9 µM), most hits filed as activators. 330,000 tested, 0.19% active; further: nearly all actives have a fitted effect of over 55% in size
Large screens that a line does not name were inactive. Unless noted, the call rests on the fitted dose curve.

C[C@H]1C[C@@H](C)C(=O)[C@@H]([C@H](O)CC2CC(=O)NC(=O)C2)C1	Pf growth 48h 0.033µM, Pf growth 96h inconclusive
COc1ccc(OCC(=O)c2c[nH]c3ccccc23)cc1	none (no result: NS1 function inh)
Oc1ccc(C23CC4CC(CC(C4)C2)C3)cc1O	Pf growth 48h 5.2µM, Pf growth 96h 7.4µM
CCc1ccc2[nH]c(=O)c(C(c3nnnn3CC3CCCO3)N3CCCc4ccccc43)cc2c1 (configuration not stated)	Pf growth 48h 12µM, Pf growth 96h inconclusive
CC(=O)c1ccc(OCCCC(=O)N2CCN(S(=O)(=O)c3cccs3)CC2)cc1	Pf growth 48h inconclusive, Pf growth 96h 9.3µM
CCOC(=O)c1c(C=O)c(C)n(Cc2ccccc2)c1C	none (no result: Pf growth 48h)
Cc1ccc(C23CC4CC(CC(C(=O)NC(C(=O)O)C(C)C)(C4)C2)C3)cc1 (configuration not stated)	Pf growth 48h inconclusive
Cc1ccc(C(=O)OCC(=O)NC2CCCCCC2)c(C)c1	none (no result: NS1 function inh)
C=CCNC1=C2C[C@@H](C)C[C@H](OC)[C@H](O)[C@@H](C)/C=C(\C)[C@H](OC(N)=O)[C@@H](OC)/C=C\C=C(/C)C(=O)NC(=CC1=O)C2=O	Pf growth 48h 0.6µM, Pf growth 96h 11µM (no result: NS1 function inh, SARS PLpro yeast)
CCOc1ccc(/C(O)=C2/C(=O)C(=O)N(c3ccccn3)C2c2ccc(F)cc2)c(C)c1 (configuration not stated)	none
COc1ccc(-c2nn(-c3ccccc3)cc2C(=O)N/N=C/c2ccc([N+](=O)[O-])o2)cc1	Pf growth 48h 2.6µM, NS1 function inh inconclusive
CC1CCCC(NC(=O)c2ccc3c(=O)n(CC4CCCO4)c(=O)[nH]c3c2)C1C (configuration not stated)	Pf growth 48h 2.6µM, Pf growth 96h inconclusive
CCOc1ccc(S(=O)(=O)N(C)C2CCCCC2)cc1	Pf growth 96h 1.65µM
CCN(c1ccc(NC(=O)CSCc2c(C)noc2C)cc1)C(C)C	Pf growth 48h inconclusive, Pf growth 96h inconclusive (no result: NS1 function inh)
O=C(CSc1nnc(COc2ccccc2)o1)Nc1ccc(F)cc1	none
C=CCSc1nc2sc3c(c2c(=O)n1-c1ccc(C)cc1)CCN(C)C3	Pf growth 48h 3.7µM, Pf growth 96h 1.5µM
COc1ccc(C(=O)/C=C/C(=O)N(CC(=O)NC2CCCCC2)Cc2ccccc2OC)c(O)c1	Pf growth 48h 9.3µM, Pf growth 96h inconclusive
Cc1ccc(C(C(=O)NCc2ccco2)N(Cc2ccco2)C(=O)CNC(=O)c2ccco2)cc1 (configuration not stated)	Pf growth 96h 6.6µM
Fc1ccccc1CNC(=S)NC1CCCCC1	Pf growth 96h 4.1µM
O=C1c2ccccc2NC(c2ccc(F)cc2)N1Cc1ccccc1 (configuration not stated)	Pf growth 48h inconclusive
COc1ccc(NC(=O)c2ccc(=O)[nH]c2)cc1S(=O)(=O)N1CCCCC1	none
CCCN(Cc1nnc(-c2ccccc2Cl)o1)C(=O)c1oc2ccccc2c1C	Pf growth 48h 9.3µM, Pf growth 96h 9.3µM (no result: NS1 function inh, SARS PLpro yeast)
CCCOc1cccc(-c2cc(C(=O)N/N=C/c3ccccn3)c3ccccc3n2)c1	Pf growth 48h 11.7µM, Pf growth 96h 9.28µM
Cc1cc(=O)n2[nH]c(-c3ccc(C(C)(C)C)cc3)cc2n1	Pf growth 48h 2.94µM, Pf growth 96h 4.65µM
CN1C[C@H](C(=O)N[C@]2(C)O[C@@]3(O)[C@@H]4CCCN4C(=O)[C@H](Cc4ccccc4)N3C2=O)C[C@@H]2c3cccc4[nH]cc(c34)C[C@H]21	Pf growth 48h 7.6µM, Pf growth 96h inconclusive (no result: NS1 function inh, SARS PLpro yeast)
COc1ccc(-c2cc3ccccc3oc2=O)cc1NC(=O)c1ccc(Br)o1	none
Cc1ccc(N/N=C2\CC(=O)c3ccccc32)cc1Cl	Pf growth 48h 4.7µM, Pf growth 96h 2.9µM
O=C(O)CC(O)CC(O)/C=C/c1c(C2CC2)nc2ccccc2c1-c1ccc(F)cc1 (configuration not stated)	none (no result: NS1 function inh, SARS PLpro yeast)
O=C(COC(=O)c1ccc(Cl)nc1)Nc1ccc(N2CCCCC2)cc1	none (no result: Pf growth 48h, Pf growth 96h, NS1 function inh)
CC(C)CCN1CCN(Cc2ccc(Sc3nncn3C)o2)CC1CCO (configuration not stated)	Pf growth 96h inconclusive
COc1cc(N2CCCC2)c(OC)cc1/C=C(/C#N)c1ccc(Br)cc1	Pf growth 96h inconclusive (no result: Pf growth 48h)
COC(=O)/C(=C\c1ccc([N+](=O)[O-])o1)NC(=O)c1ccccc1	Pf growth 96h 13µM (no result: Pf growth 48h)
CC(C)Cc1nnc(NC(=O)CCC(=O)N2CCN(c3ccccn3)CC2)s1	none (no result: Pf growth 48h)
COc1cc2c(cc1OC)CN(c1ccc(F)cc1[N+](=O)[O-])CC2	none
CC(=O)N(C1=C(N)C(=O)c2ccccc2C1=O)c1ccccc1	Pf growth 48h inconclusive, Pf growth 96h 9.3µM
COCC(C)n1c(SCC(=O)c2cc(C)n(C)c2C)nc2ccccc2c1=O (configuration not stated)	Pf growth 48h 13.1µM, Pf growth 96h inconclusive (no result: NS1 function inh)
COc1ccc(-c2cc(C)no2)cc1S(=O)(=O)NCCc1ccco1	Pf growth 48h inconclusive, Pf growth 96h inconclusive
CC1=C(C(=O)OC(C)(C)C)C(c2cccc3ccccc23)NC(=O)N1 (configuration not stated)	Pf growth 48h inconclusive, Pf growth 96h inconclusive
Cc1c(N=Cc2cc(Br)cc(Br)c2O)cccc1C(=O)O	Pf growth 48h 11.7µM, Pf growth 96h inconclusive
